Reference: ChEMBL document CHEMBL3988442, “University of Dundee, Small-Polar-MMV Screening Library” (2021)
The campaign covered roughly 48,000 compounds. About 13,000 (27%) showed an effect of 50% or more. The list shows a part of the results.

What follows are molecules tested on Wolbachia pipientis (assay: Anti-Wolbachia Cell-Based Screen). Details: 5 µM.
Assay type: functional
Parameters: scale not given: in the data most compounds retested in dose-response had high values

Structure (SMILES)	Percent Effect
NC(=O)C1Cc2ccccc2CN1CCC(=O)N1CCc2ccccc21 (stereo not given)	-4.733%
CCOCC(=O)N1C[C@@H](O)[C@H](N(C)Cc2ccc(OC)cc2)C1	-9.013%
Cc1ccccc1CN(Cc1ccc(S(C)(=O)=O)cc1)CC(C)C	34.24%
COc1ccc(CN2CC[C@@H](O)[C@@H]2Cc2ccccc2)cc1.O=C(O)C(F)(F)F	17.99%
CCN1CCO[C@@H]2CN(C(=O)c3ccc4[nH]ccc4c3)CC[C@@H]2C1.O=C(O)C(F)(F)F	-16%
CC(=O)N1CCN(Cc2c(C)sc3ccccc23)CC(O)C1 (stereo not given)	-5.1%
COc1ncccc1C(=O)N1CCC2(CC1)CC(OC)CO2.O=C(O)C(F)(F)F (stereo not given)	101.4%
Cc1cccnc1CN1CCOC(Cc2cccc3ccccc23)C1 (stereo not given)	-2.143%
Cc1ccc(C(C(=O)NC(C)(C)CN2CCCC2)N(C)C)cc1 (stereo not given)	96.39%
COc1ccc(CN2CC[C@@]3(C2)[C@H](O)CN(C)S3(=O)=O)cc1F	137.9%
COCCN1CCc2ccc(=O)n(Cc3csc(C)n3)c2CC1.O=C(O)C(F)(F)F.O=C(O)C(F)(F)F	-8.44%
CC(=O)NC1CCCN(C(=O)CNc2cc(Cl)cc(Cl)c2)C1 (stereo not given)	-7.422%
CCCN(CCC)C(=O)CN1CCCC1C(=O)N(C)C (stereo not given)	15.58%
Cc1noc([C@@H]2C[C@H](NS(=O)(=O)Cc3ccccc3)CN2C)n1	-2.99%
c1ccc(-c2noc(C3CCN(CCCn4cncn4)CC3)n2)cc1	-0.715%
Cc1cc(NC(=O)c2nc(N3CCCC3)ncc2Cl)ccc1Br	7.259%
Cn1cccc1C(=O)N[C@@H]1CN(Cc2ccsc2)[C@@H]2COC[C@@H]21.O=C(O)C(F)(F)F	-6.344%
O=C(O)CCCC(=O)N1CCC(c2noc3cc(F)ccc23)CC1	110.7%
CN1C[C@H](O)[C@]2(CCN(Cc3ccc(OC(F)(F)F)cc3)C2)S1(=O)=O	118.4%
CC(C)(CO)Nc1cc(-c2ccncc2)ncn1	106.2%
COc1cc(O)ccc1CN1CCN(C2CCc3ccccc3C2)CC1 (stereo not given)	95.73%
CCCc1nn(Cc2ccc(Br)s2)c(=O)o1	114.1%
CC(C)Nc1nc2c(cc1C(=O)NCC1CC1)CCN(S(C)(=O)=O)CC2.O=C(O)C(F)(F)F	8.623%
CCCNc1ncc(CN2C[C@H]3CC[C@@H]2CN(C2CCOCC2)C3)cn1	7.731%
Cc1cnn(-c2ccc(S(N)(=O)=O)cc2F)c1	-6.422%
CCn1nc(C)c(CCn2ccnc2-c2cc3n(n2)CCNC3)c1C	7.532%
O=C(Nc1ccncc1)NC1CCN(c2ccccc2OC(F)F)C1 (stereo not given)	-11.28%
CCn1cnnc1CNC(=O)N1CCN(c2cccc(OC)c2)CC1	2.392%

Structure (SMILES)	Percent Effect
Cc1ccc(C(=O)N2CC[C@@H]3[C@H]2CCC(=O)N3CC2CC2)o1	4.088%
O=C(NCCNC(=O)N1CCC(c2ccccc2)C1)C1CC1 (stereo not given)	-9.135%
COCC(=O)N1CCCC1c1nc(C)c2c(n1)N(CC(C)C)C(=O)CC2 (stereo not given)	117%
Cc1nc(C)c(C(=O)Nc2cnn(CC(=O)NC3CCCC3)c2)s1	111.4%
O=C(C[S+]([O-])Cc1ccc(Cl)cc1Cl)N1CCc2sccc2C1 (stereo not given)	-26.03%
O=C(c1ccc[nH]1)N1CCCC2(CCN(c3ccsc3)C2=O)C1 (stereo not given)	-3.1%
CC(SCCC(=O)NC(N)=O)c1ccccc1F (stereo not given)	-10.14%
Cc1nn(-c2ccccc2)c(C)c1-c1ccnc(N2CCCNCC2)n1	14.93%
COC(=O)CCC(=O)N1CCC2(CN(Cc3cccc(F)c3)C2)C1	-9.48%
O=C(c1ccsc1)N1CCc2c(nc(-c3ccncc3)[nH]c2=O)C1	-0.2016%
O=C(O)C(F)(F)F.O=C(O)C(F)(F)F.c1cnc(N2CCOCC3(CCCN(CC4CC4)C3)C2)cn1 (stereo not given)	-18.67%
CN1CCC(Cc2cc(Nc3ccccn3)ncn2)CC1	68.08%
COc1ccc(Oc2nccnc2C2CCN(C(C)=O)CC2)cc1	88.85%
O=C(NCc1nc(NC2CCCC2)c2cc(Cl)ccc2n1)c1cscn1	4.35%
CC1(C(=O)N2CCOCC2)CN(Cc2ccccn2)CCO1 (stereo not given)	-10.18%
N#Cc1ccc(CN2CCCN(C(=O)CCn3cncn3)CC2)cc1	-4.749%
CCOCC1CN(C(=O)Cc2cccs2)Cc2ccnn2C1 (stereo not given)	-16.86%
c1cncc(COCC2CN(Cc3ccsc3)Cc3ccnn3C2)c1 (stereo not given)	-8.281%
COCCNC(=O)NCCc1cccc(OC)c1O	-1.079%
Cc1cnc(N2C[C@@H]3CN(Cc4ccco4)CCC[C@]3(C(=O)O)C2)nc1.O=C(O)C(F)(F)F	5.679%
COc1ccc(C2CC(=O)Oc3cc(C)[nH]c(=O)c32)cc1 (stereo not given)	5.191%
CCOc1cc(CNC(C)c2sccc2C)ccn1 (stereo not given)	3.225%
O=C1CN(C(=O)c2ccc(Cl)cc2)CC(O)CN1Cc1cccs1 (stereo not given)	98.52%
CCN(CC1CCCO1)C(=O)Nc1cc(C)ccc1S(C)(=O)=O (stereo not given)	111.7%
Cn1cnc2c1CCN(Cc1nc(-c3ccsc3)no1)C2	-4.856%
FC(F)(F)CCN(Cc1ccon1)C1CCC1	0.2197%
c1ccc(-c2ncn(CCCN3CCOCC3)c2-c2ccncc2)cc1	-9.931%
